TGFb inhibitor – TGF-b pathway inhibition | HepG2 CAGA-GFP TGF-b/SMAD3 reporter, GFP fluorescence, 18 h; TGF-beta stimulated, 500 pg/mL final | Potency, µM (highest dose often 46.1 µM), for the others: top-dose activity, negative = inhibition, hits mostly inhibitors | actives 1.2% (n = 410,000) | AID 588855; further: potency means the concentration at half of the fitted maximal effect; on the % scale 0 is the no-effect control and ±100 the full control effect; nearly all actives have a fitted effect of over 65% in size
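Using HEPG2 CAGA-GFP reporter cells at 1000 cells/well, we pinned test compounds, stimulated with recombinant TGF-beta (500 pg/mL final) and measured total well GFP after 18 h.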
DT40 TDP1 no CPT – qHTS for Inhibitors of human tyrosyl-DNA phosphodiesterase 1 (TDP1): qHTS in cells in absence of CPT; DT40 Tdp1-/- hTDP1 cells, no CPT, ATP luminescence, 48 h; Potency, µM (highest dose often 46.2 µM), for the others: at the highest dose activity change, negative = growth inhibition, actives largely listed as inhibitors; actives 15% (n = 420,000); further: potency means the concentration at half of the fitted maximal effect; on the % scale 0 is the no-effect control and ±100 the full control effect; nearly all actives have a fitted effect of over 55% in size
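Chicken DT40 Tdp1-/- cells complemented with human TDP1, screened without camptothecin (DMSO vehicle only), 400 cells/well. Compounds pin-transferred, cells incubated at 37 °C for at least 48 hr. Growth read as ATP-dependent luminescence (CellTiter-Glo, 30 min at RT).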
TDP1 block – inhibitors of human tyrosyl-DNA phosphodiesterase TDP1; Q9NUW8; recombinant TDP1, AlphaScreen DNA substrate cleavage; Potency, µM (highest dose often 130 µM), for the others: at the highest dose activity change, negative = inhibition, most hits filed as inhibitors; actives 0.28% (n = 350,000); further: potency means the concentration at half of the fitted maximal effect; on the % scale 0 is the no-effect control and ±100 the full control effect; nearly all actives have a fitted effect of over 40% in size
Target sequence (Q9NUW8 whole entry, looked up): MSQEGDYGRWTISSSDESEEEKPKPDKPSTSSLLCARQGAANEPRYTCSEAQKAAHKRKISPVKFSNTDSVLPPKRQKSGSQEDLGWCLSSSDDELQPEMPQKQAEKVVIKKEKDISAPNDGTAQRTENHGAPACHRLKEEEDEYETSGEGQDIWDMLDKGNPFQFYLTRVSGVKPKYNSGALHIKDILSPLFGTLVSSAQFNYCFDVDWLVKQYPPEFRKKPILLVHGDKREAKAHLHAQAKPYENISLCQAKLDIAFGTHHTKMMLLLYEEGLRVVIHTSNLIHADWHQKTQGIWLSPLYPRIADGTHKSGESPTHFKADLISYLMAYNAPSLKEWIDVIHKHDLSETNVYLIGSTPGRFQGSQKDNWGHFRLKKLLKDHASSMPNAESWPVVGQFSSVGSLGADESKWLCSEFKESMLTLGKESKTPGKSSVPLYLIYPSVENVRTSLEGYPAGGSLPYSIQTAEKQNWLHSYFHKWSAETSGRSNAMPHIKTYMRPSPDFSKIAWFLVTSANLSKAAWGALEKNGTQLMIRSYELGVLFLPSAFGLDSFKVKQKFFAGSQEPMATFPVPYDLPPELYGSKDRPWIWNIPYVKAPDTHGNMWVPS
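Steps: enzyme plus compound, 15 min RT; add biotin/phosphotyrosine-FITC oligonucleotide (15 nM final), react 5 min; add donor/acceptor beads (10 ug/ml final), 10 min; read AlphaScreen. Tdp1 at 1 nM final.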
HepG2 tox – counter-screen for TGF-b inhibitors: cytotoxicity in HepG2 cells | actives 0.76% (n = 410,000) | Potency, µM (titrated, usually from 46.1 µM), without a hit: at the top dose activity change, negative = cytotoxicity, hits mostly cytotoxic | HepG2 CAGA-GFP viability, ATP luminescence, 18 h; further: potency means the concentration at half of the fitted maximal effect
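HepG2 CAGA-GFP cells (1000/well, DMEM with 1% FBS) received compound, then TGF-beta at 500 pg/mL final, and were incubated 18 hours at 37 degrees C. Viability was read by CellTiter-Glo luminescence. Media-only wells were set as complete cell-killing and DMSO as no toxicity.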
IL1B secr inh – inhibitors of inflammasome signaling (IL-1 beta secretion); THP-1 LPS/ATP IL-1B secretion, AlphaLISA, 16 h; hits give low values; activity change, % at 57.5 µM; actives 4.7% (n = 360,000); in the data active means activity change below about -50%; inconclusive means mostly about -30% to -49%; further: on the % scale 0 is the no-effect control and ±100 the full control effect
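THP-1 cells pretreated 1 hr with compounds (up to 57.5 uM final), then stimulated with LPS (250 ng/mL final) plus ATP (1.25 mM final); secreted IL-1B measured by AlphaLISA after 16 hr, decreased signal indicating inhibition.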
DT40 TDP1 CPT – DT40-hTDP1 cell growth loss with CPT; actives 12% (n = 420,000); chicken DT40 Tdp1-/-;hTDP1 cells + 20 nM CPT, ATP luminescence, 48 h; AID 686979; Potency, µM (highest dose often 46.2 µM), for inactives: top-dose activity change, negative = growth inhibition, actives largely listed as inhibitors; further: potency means the concentration at half of the fitted maximal effect; on the % scale 0 is the no-effect control and ±100 the full control effect; nearly all actives have a fitted effect of over 55% in size
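Chicken DT40 Tdp1-/- cells stably complemented with human TDP1 were seeded at 400 cells/well in medium containing 20 nM camptothecin, exposed to pin-transferred compounds, and grown at 37 °C for at least 48 hr. Viability was read as ATP luminescence.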
* hit, by the source's call; ? = inconclusive; / = not tested or not shown; ! = not confirmed by another sample; [ ] = remark or other dose. Most compounds without a hit are left out; they make up all but 19% or so of the library. Unless noted, the call rests on the fitted dose curve; in most records, active means well fitted curve in the direction sought with a large enough effect; inconclusive means small, poorly fitted or top-dose-only effect, or another doubt; inactive means no such curve, though single readings can be large; an effect the other way counts as inactive or inconclusive.

SMILES	TGFb inhibitor	DT40 TDP1 no CPT	TDP1 block	HepG2 tox	IL1B secr inh	DT40 TDP1 CPT
COc1cc(-c2noc(C)n2)cc(OC)c1OC	2%	-11%	1%	2%	1	2%
CCCCCNc1nc2c(-c3ccccc3)nnn2c2ccccc12	-5%	-26%	4%	5%	/	0%
CC(C)/C=C/C(=O)N1CCC(N2CCC(C(=O)N3CCOCC3)CC2)CC1	-6%	-2%	0%	-5%	-12	-3%
CC1CN(Cc2cn(C)nc2-c2ccc(Oc3ccccc3)cc2)CCN1C (centres undefined)	29%	?	3%	-3%	-64*	?
O=C(Nc1cccc(Cl)c1Cl)C1CCN(C(=O)c2cccs2)CC1	-24%	3%	7%	-33%	-5	-20%
Cc1cc(NC(=O)Nc2nc3c(s2)CCCCCC3)ccc1Br	-1%	18µM*	-4%	-1%	/	21µM*
O=S(=O)(Nc1ccc(S(=O)(=O)Nc2ccccc2)cc1)c1ccccc1	1%	-21%	0%	-25%	12	?
CCN(C(=O)CSc1nc2ccccc2n1CC(=O)Nc1ccc(F)cc1F)c1ccccc1	-23%	15µM*	-1%	-13%	/	23µM*
CCCCn1nnnc1C(c1cc2ccccc2o1)N1CCN(c2ncccc2C#N)CC1 (centres undefined)	/	18µM*	/	/	-3	?
COc1ccc(N2CCN(c3oc(-c4ccccc4C)nc3S(=O)(=O)c3ccccc3)CC2)cc1	?	9.2µM*	4%	-6%	/	12µM*
CCOC(=O)c1c(C)[nH]c(C(=O)OCC(=O)NC2(C#N)CCCCC2)c1C	-8%	?	0%	2%	?	?
NC(=O)COc1ccc(/C=C2\C(=O)ON=C2c2ccccc2)cc1	?	15µM*	-1%	-31%	?	16µM*
CNS(=O)(=O)c1cn(CC(=O)Nc2ccc(C(C)=O)cc2)cc1S(=O)(=O)NC	-20%	0%	8%	11%	/	-7%
Cc1cccc(OCC(=O)Nc2ccc(C(=O)NCc3cccnc3)cc2)c1	/	/	5%	/	/	/
Cc1ccc2ccc(C(Nc3ccccn3)c3ccccc3)c(O)c2n1 (centres undefined)	?	18µM*	8%	-21%	63	23µM*
CC(=O)N(C)C	/	/	7%	/	/	/
Fc1cccc(Nc2c3c(nc4ccccc24)CCC3)c1	-26%	26µM*	/	-19%	?	?
CC(C)CC1C(=O)N(Cc2cn(CCC3OCCCO3)nn2)CCS(=O)(=O)N1Cc1ccc(-c2ccncc2)cc1 (centres undefined)	2%	18µM*	/	-26%	-4	16µM*
CC1=C(C(=O)N(C)C)CC(CC(=O)NCc2cccc3ccccc23)C(=O)N1Cc1ccc(C(C)(C)C)cc1 (centres undefined)	?	?	/	-29%	-22	-11%
CCN1/C(=C/c2ccc3cc(C)ccc3[n+]2CC)Sc2cc(C)ccc21	120%	0.013µM*	2%	-77%	-107*	0.29µM*
CCCNC(=O)c1c2c(nc3ccccc13)C(=O)N(C1CCCCC1)C2	22%	-21%	2%	-5%	/	-3%
CC(=O)C1=CCC(c2ccccc2)N(S(=O)(=O)c2ccccc2)C1 (centres undefined)	-27%	18µM*	/	-8%	-1	29µM*
Cc1c(-c2ccccc2)nc2ccccc2c1C(=O)Oc1ccc([N+](=O)[O-])cc1	-29%	5.8µM*	-2%	-23%	-51*	8.2µM*
CSc1ccc(C2c3c(-c4ccccc4O)n[nH]c3C(=O)N2Cc2ccncc2)cc1 (centres undefined)	?	18µM*	12%	-31%	/	23µM*
Cc1cccc(N2CCN(C(=O)c3c4c(nc5ccccc35)C(=O)N(C3CCCCC3)C4)CC2)c1C	26%	5.8µM*	8%	8%	/	7.3µM*
SMILES	TGFb inhibitor	DT40 TDP1 no CPT	TDP1 block	HepG2 tox	IL1B secr inh	DT40 TDP1 CPT
CCS(=O)(=O)N1CCC(C(=O)c2ccc(Cl)cc2)CC1	2%	?	9%	-14%	-8	21µM*
Cc1cccc(NC(=O)COn2nnc3ccc(S(C)(=O)=O)cc32)c1	?	?	-6%	-44%	-4	4%
COc1ccccc1CCn1cnc(Cc2cccc(F)c2)c1C(C)C	/	?	/	/	0	?
Cc1cc(C(=O)C(=O)O)c(C)n1-c1ccc(Cl)cc1	-17%	-15%	0%	-5%	2	24%
COc1ccc(OC)c(NC(=O)c2ccc(Cl)cc2)c1	-5%	-9%	3%	2%	-6	14%
COC(=O)/C=C1\SC(=Nc2ccccc2)NC1=O	12%	-5%	1%	9%	-65*	-16%
COc1ccccc1CCNC(=O)Cn1ccc2cc(S(=O)(=O)N3CCCCC3)ccc21	-26%	?	8%	-14%	/	?
Cc1ccc(O)c(N=NC2=C(O)CC(C)(C)CC2=O)c1	?	8.2µM*	-2%	-4%	46	15µM*
FC(F)(F)C(F)(F)C(F)(F)C(F)(F)C(F)(F)C(F)(F)F	/	7%	/	/	/	2%
CC/C(=C\c1ccc(C(=O)OC)cc1)c1cc(OC)cc2oc3ccccc3c12	-29%	?	/	-32%	/	?
Cc1ccc(C(=O)C2=C(O)C(=O)N(CC3CCCO3)C2c2ccccc2F)o1 (centres undefined)	17%	?	1%	13%	9	0%
O=C(NC(=S)N1CCOCC1)c1ccccc1Cl	-24%	18%	0%	3%	-2	-10%
Cc1ccc(-n2ncc3c(N4CCCCCC4)ncnc32)cc1Cl	4%	-12%	0%	6%	/	-28%
O=C1c2oc3ccccc3c(=O)c2C(c2cccc(O)c2)N1Cc1ccc(F)cc1 (centres undefined)	?	21µM*	6%	0%	/	?
COCCNC(=O)C12CC3CC(CC(Cl)(C3)C1)C2	-2%	-12%	2%	-2%	0	-9%

Screening results: PubChem, National Center for Advancing Translational Sciences (NCATS)
